Screens as filed in PubChem.
Rows were chosen to be rich in hits. Some 7.9% of all compounds tested hit in one or more screens of this group.
Lassa entry inh: qHTS for Inhibitors of binding or entry into cells for Lassa Virus | Lassa virus pseudotype entry inhibition, cell reporter | Potency, µM (titrated, usually from 37.9 µM), without a hit: at the top dose activity change, negative = inhibition, hits mostly inhibitors | hit rate 1.2% among 300,000 | AID 540256, 2011; calls by dose curve; tested in HEK293 cells; further: potency means the concentration at half of the fitted maximal effect; nearly all actives have a fitted effect of over 50% in size
HCMV antiviral: qHTS Assay for inhibitors of the human cytomegalovirus (HCMV). AID 1259415, 2018. hit rate 4.5% among 410,000. activity change, negative = inhibition, % at 57.5 µM. HFF cells, HCMV-luciferase reporter, 72 h; hits give low values; in the data active means activity change below about -60%; inconclusive means no clear call, values can overlap the other calls; inactive means above about -39%
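Screen run at 2 compound doses on HFFs infected with reporter HCMV, MOI 1 PFU/cell. Luciferase activity from cell lysates at 72 h post infection gave inhibition relative to buffer-only and Salinomycin wells.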
MARV entry inh: qHTS for inhibitors of binding or entry into cells for Marburg Virus; Marburg virus pseudotyped entry inhibition, cell reporter; Potency, µM (doses to about 37.8 µM), for the others: at the top dose activity change, negative = inhibition, actives largely listed as inhibitors; hit rate 1.8% among 300,000; AID 540276, 2011; calls by dose curve; tested in HEK293 cells; further: potency means the concentration at half of the fitted maximal effect
FMDV inh: High Throughput Screening for Foot and Mouth Disease Virus Antivirals | FMDV antiviral cell-based qHTS | Potency, µM (series often up to 57.9 µM), without a hit: top-dose activity change, negative = inhibition, hits mostly inhibitors | hit rate 1.2% among 410,000; calls by dose curve; tested in HEK293T cells; further: read-out not given here; potency means the concentration at half of the fitted maximal effect; nearly all actives have a fitted effect of over 45% in size
HCV inhibitor: qHTS Assay for Inhibitors of Hepatitis C Virus (HCV); Huh7.5.1 HCVcc-Cre infection, luciferase reporter, 44 h; Potency, µM (highest dose often 41.8 µM), for inactives: at the highest dose activity change, negative = inhibition, most hits filed as inhibitors; hit rate 3.4% among 340,000; active means well fitted inhibition curve with a large enough effect; inconclusive means small, poorly fitted or top-dose-only effect, or another doubt; inactive means no such curve, though single readings can be large or run the other way; further: potency means the concentration at half of the fitted maximal effect
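Luciferase read-out (15 sec integration) after a 15 min room-temperature substrate step quantifies HCVcc-Cre infection. Cells, 1,000 per well, had compound added 4 h post-plating, then virus at ~0.5 moi, and were cultured 44 h.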
* hit, by the source's call; ? = inconclusive; nt = not tested or not shown; ! = not confirmed by another sample; [ ] = dose if it differs, or a comment. On the % scale 0 is the no-effect control and ±100 the full control effect.

SMILES	Lassa entry inh	HCMV antiviral	MARV entry inh	FMDV inh	HCV inhibitor
COc1cccc(CNc2nc(NCc3ccccc3)nc3ccsc23)c1	nt	-102.1*	nt	?	nt
CCc1cc(Cl)c(OC)c(C(=O)NC[C@@H]2CCCN2CC)c1O	nt	-29.2	nt	-22.5%	5.01µM*
CCOc1ccc(Cl)cc1/C=N/NC(N)=O	nt	32.4	nt	5.6%	14.1µM*
O=C(Nc1cccc(Cl)c1)Nc1nccs1	26.0%	-7.9	35.1%	5.3%	2.6%
COc1cc(/C=N/NC(=O)c2nnn(-c3nonc3N)c2C(C)C)ccc1OCc1ccccc1	nt	-29.5	nt	?	14.1µM*
COc1ccc(-c2nn(C)c(=O)c3ccccc23)cc1NC(=O)COc1ccc(C)cc1	5.8µM*	?	?	?	?
CN(C(=O)COC(=O)CNC(=O)c1ccc(C(C)(C)C)cc1)c1c(N)n(Cc2ccccc2)c(=O)[nH]c1=O	?	-1.0	?	-9.4%	-6.4%
Cc1ccc2cccc(OCC(=O)Nc3cccc(S(=O)(=O)N4CCCC4)c3)c2n1	?	-17.6	?	39.8µM*	5.62µM*
O=C(N/N=C/c1ccc[nH]1)c1ccccc1OCc1ccc(F)cc1	26.6%[46.1 µM]	?	10.9%[46.1 µM]	-22.5%	-21.6%
CCCCCCCC/C=C\CCCCCCCC(=O)NCc1ccc(O)c(OC)c1	?	nt	-15.1%	-0.4%	nt
CCc1ccc(OCCNc2cc(N3CCNC(C)C3)ccc2[N+](=O)[O-])cc1 (stereo not given)	nt	-3.5	nt	-8.0%	14.1µM*
CC1(C)Cc2ccccc2C(/C(=N\Nc2cccc(Cl)c2)C(N)=O)=N1	?	-101.8*	?	?	?
Cc1cccc(NC(=O)Nc2ccc(C#N)cc2)n1	nt	-84.1*	0.6%	29.8%	3.8%
COC(=O)/C(C#N)=C1\SC=C(C)N1c1ccccc1	nt	nt	4.3%	nt	nt
COc1ccc(/C=N/c2oc(-c3ccccc3)cc2C#N)cc1OC	13.3%	-103.3*	?	-5.7%	?
COc1ccccc1N1CCN(S(=O)(=O)c2c(C)sc3ncn(CC(=O)N(C)c4ccc(C(C)C)cc4)c(=O)c23)CC1	-25.9%[46.1 µM]	-6.7	23.1%[46.1 µM]	0.0%	nt
CCC(=O)N1CCN(c2ccc(NC(=O)c3ccc([N+](=O)[O-])o3)cc2)CC1	?	-98.3*	-37.5%[46.1 µM]	1.4%	?
Cc1ccc(S(=O)(=O)N2CCCCC2)cc1NC(=O)CSc1ncnc2ccccc12	?	-70.9*	?	-16.2%	?
O=c1[nH]c2cc3c(cc2cc1CN(CCO)S(=O)(=O)c1ccccc1)OCCO3	-4.1%	0.0	-11.3%[46.1 µM]	-20.7%	?
Cc1ccc(S(=O)(=O)N2CCN(C(C(=O)Nc3ccc(F)cc3)c3ccccc3)CC2)cc1 (stereo not given)	6.31µM*	-33.6	?	0.0%	-12.3%
Cc1ccc(S(=O)(=O)N(C)Cc2ccc(C(=O)N/N=C/c3ccc(OC(F)F)cc3OC(F)F)cc2)cc1	?	?	?	6.31µM*	?
O=C(N/N=C/c1cccnc1)c1cc(-c2ccc(Cl)cc2)nc2ccccc12	nt	15.1	nt	-4.2%	-3.0%
O=C1CCN(Cc2ccccc2)CCN1CCO	nt	?	nt	-5.2%	31.8%
O=Nc1ccc2oc(=O)ccc2c1	?	nt	12.6µM*	nt	nt
CCCCc1ccccc1NC(=S)NC1CCCC1	?	-66.1*	-14.6%[46.1 µM]	6.8%	-26.3%
SMILES	Lassa entry inh	HCMV antiviral	MARV entry inh	FMDV inh	HCV inhibitor
CCCN(C(=O)CCl)C1=CCCCC1	?	-100.4*	3.6%[46.1 µM]	?	12.6µM*
COc1ccc(CCNC(=O)N2c3ccccc3Sc3ccccc32)cc1	?	?	?	17.8µM*	10µM*
CCCCCc1ccc(OCCCC[n+]2cccc(C)c2)c(CCCCC)c1	?	-101.5*	?	?	?
O=C(Nc1nc2c(F)cc(F)cc2s1)c1ccccn1	7.08µM*	-99.0*	?	-68.4%	10µM*
CC(NC(=O)c1ccc(N(C)C)cc1)C(c1cccs1)N1CCN(C)CC1 (stereo not given)	24.9%	-16.7	-18.7%	nt	10µM*
CCC1CN(CC(=O)N(C)Cc2nc3ccccc3[nH]2)Cc2cc(OC)ccc2O1 (stereo not given)	nt	nt	nt	15.4%	nt
Cn1c(=O)[nH]c(=O)c2c1nc(N)n2Cc1ccccc1	1.5%[46.1 µM]	247.2	-0.4%[46.1 µM]	-11.6%	15.0%
CCOC(=O)c1ccccc1NC(=O)N(Cc1ccc(CC)cc1)Cc1cn[nH]c1-c1ccc(OC)cc1	-2.4%[46.1 µM]	-63.2*	?	?	nt
Cc1ccc(S(=O)(=O)N2CCC(=O)N(CCOCc3cccc(Cl)c3)CC2)cc1	-15.6%	-63.6*	-5.4%	-7.4%	7.1%[8.37 µM]
Cc1cccc(NC(=O)Cc2nc(-c3c[nH]c(C(=O)N4CCCC4)c3)cs2)c1	?	6.6	?	35.5µM*	?
Cc1cccc(CCn2c(=O)c3ccccc3n(Cc3cccc(F)c3)c2=O)c1	-13.0%[46.1 µM]	3.7	0.6%[46.1 µM]	-6.9%	nt
C=C(C(=O)c1ccccc1)C(CC(=O)c1ccccc1)c1ccccc1 (stereo not given)	10µM*	-101.4*	?	17.8µM*	12.6µM*
Clc1ccccc1N1CCN(Cc2c[nH]c3ccccc23)CC1	-20.4%	11.8	?	-28.9%	-14.8%
Cc1ccc(C(=O)N2CCCCC2)cc1S(=O)(=O)N1CCOCC1	-1.1%	-19.9	16.4%	0.4%	nt
Cc1c(Cl)cccc1NC(=O)c1cc(-c2cccs2)on1	3.8%[46.1 µM]	-4.1	-0.2%[46.1 µM]	24.9%	nt
COc1ccc(/C=C/C=N/NC(=O)COc2ccc(OC)cc2)cc1	0.794µM*	-0.8	-0.3%	28.0%	5.0%
CCCc1ccc(NC(=O)C2CCN(c3cnccn3)CC2)cc1	1.3%[46.1 µM]	-64.0*!	1.1%[46.1 µM]	-15.7%	?
CC(NC(=S)NC1CCCCC1)c1ccc(C(C)(C)C)cc1 (stereo not given)	?	-97.2*	?	0.0%	?
CC(C)c1ccc(NC(=O)C2CCCCN2S(=O)(=O)c2ccccc2)cc1 (stereo not given)	nt	?	nt	-1.9%	22.4µM*
Fc1ccccc1-c1nnc2ccc3ccccc3n12	8.6%[46.1 µM]	46.4	2.0%[46.1 µM]	-16.8%	-8.4%
COc1cccc([C@H]2NC(=O)C[C@@H]3C[C@@H](C)[C@@H](c4cccc(OC)c4)N3C(=O)C=CC[C@@H]2C)c1	?	nt	7.9%[14.2 µM]	nt	nt
COc1ccc(CCNC(=O)C(=O)NCC2OCCN2S(=O)(=O)c2ccc(Cl)cc2)cc1 (stereo not given)	nt	-5.4	nt	?	11.2µM*
CC(C)c1c(C(=O)N/N=C/c2ccoc2)nnn1-c1nonc1N	nt	-16.0	nt	30.9%	-25.6%
